Laboratory results: PubChem BioAssay

Assay: compound effects on differentiated 3T3-L1 adipocyte viability – cell-based, 3T3-L1 adipocytes, calcein-AM fluorescence, 48 h, basal, profiling panel (AID 1163); note: test concentration not given here
Settings: 3T3-L1 adipocytes viability, higher = more signal

SMILES | z-score
COC(=O)[C@@]1(Cc2ccc(F)cc2)[C@H]2c3cc(C(=O)N(C)C)n(CCc4ccc(O)c(O)c4)c3C[C@H]2CN1C(=O)c1ccccc1 | -1.17
CCOC(=O)C1=CC[C@@H](c2ccc(OC)cc2)N(S(=O)(=O)c2ccc(C)cc2)[C@H]1c1ccc(C)cc1 | -1.09
[N-]=[N+]=NCc1ccccc1[C@@H]1OC(c2ccc(OCCCO)cc2)=N[C@]1(Cc1ccccc1N=[N+]=[N-])C(=O)O | 1.47
COC(=O)[C@@]1(Cc2ccccc2)[C@H]2c3cc(C(=O)N(C)C)n(CCSC(=N)N)c3C[C@H]2CN1C(=O)c1ccccc1 | 0.451
Cc1ccc(S[C@]2(C(=O)NC(C)C)CC(=O)N(C3CCCCC3)[C@@H]2c2ccc(CO)cc2I)cc1 | 0.0617
COC(=O)C(CC#Cc1ccc2c(c1)[C@]1(C(=O)N2)[C@H](C(=O)N2CCc3cc(OC)c(OC)cc3C2)[C@H]2C(=O)O[C@H](c3ccccc3)[C@H](c3ccccc3)N2[C@@H]1c1ccccc1OCCO)C(=O)OC | -0.665
C=CC[C@@]12N=C(c3ccc(OCCCO)cc3)O[C@@H]1c1ccccc1N(CCC)C2=O | 0.96
CCC(CC)C(O)C1C=CC2C(=O)N(c3ccccc3)C(=O)C2N1Nc1ccccc1F (stereo unspecified) | 0.561
C=C(COC)/C(=C/C[C@H](OC(C)=O)c1ccccc1OCCO)c1cc(C(=O)OC)ccc1OC | 1.66
CN(C)CCCC[C@@H]1NC(=O)[C@@H]2C[C@H](C(=O)NCCCCCN)[C@H](c3cccc(OCCO)c3)N2C1=O | 0.494
COC(=O)C[C@H]1O[C@@]2(C[C@@H]1[Si](C)(C)C)C(=O)N(C)c1ccccc12 | 0.69
